# In all, about 35,000 sequences were measured (“fluorescence intensity (a.u.)”: median about 10,000, highest 2% from about 52,000 on). For the sample, the highest values were picked, then their nearest neighbours and some sequences at random.
# Target: T1, OsWOX13 (Oryza sativa, UniProt Q5QMM3 1-267)
# T1 sequence: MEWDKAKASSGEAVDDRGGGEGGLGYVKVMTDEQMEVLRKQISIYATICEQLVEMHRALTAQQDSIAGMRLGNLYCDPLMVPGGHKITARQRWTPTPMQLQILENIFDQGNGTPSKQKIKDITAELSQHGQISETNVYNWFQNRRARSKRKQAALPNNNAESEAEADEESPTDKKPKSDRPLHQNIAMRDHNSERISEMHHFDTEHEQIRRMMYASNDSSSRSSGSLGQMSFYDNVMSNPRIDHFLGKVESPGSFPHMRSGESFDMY
# Test: protein-binding microarray (RPBM); PBS, 2% BSA, 51.3 ng/ul salmon testes DNA, 50 uM zinc acetate, 200 nM TF, 25 C, 1 h; high values mean tight binding
# Details: protein: recombinant; tags: N-terminal polyhistidine and DsRed monomer fusion (pET32a); label: CyDye5-dUTP incorporated in the synthesized complementary strand; 3' TTTTT single-stranded linker to array surface; dsDNA, one strand shown
# Procedure, shortened: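 The binding signal is fluorescence intensity per feature, in arbitrary units, read on an Axon 4000B scanner. Polyhistidine- and DsRed-tagged transcription factors (N-terminal fusions) from E. coli BL21-CodonPlus were purified on Ni–NTA and applied at 200 nM for 1 h at 25 °C to a double-stranded, BSA-blocked custom Agilent array in buffer with 50 µM zinc acetate.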
row,Sequence,binding signal
1,GTCATAATTTGAAATTCAAATTTAAACTATTCAAACAAAGCGGAGTCACCTAGTGCAG,23300 fluorescence intensity (a.u.)
2,CCAGCTTAATTGAGCCTGATTAGCCGAATCCATAATTGTGCGGAGTCACCTAGTGCAG,63800 fluorescence intensity (a.u.)
3,TTCATAATTAGCACATGTTTACTGTGGTATCACATGGACTCGGAGTCACCTAGTGCAG,25200 fluorescence intensity (a.u.)
4,CATTATTTCACTTGATTAAATTGCTTTAACTTTTATTTAGCGGAGTCACCTAGTGCAG,15900 fluorescence intensity (a.u.)
5,ATTTGTATAATTGGAACCATGCCATTCCAACACAACAAAACGGAGTCACCTAGTGCAG,6320 fluorescence intensity (a.u.)
6,GTCAAGTAACTGAACATTTTAATTGCTGCCGATTATTACCCGGAGTCACCTAGTGCAG,13400 fluorescence intensity (a.u.)
7,GGTAGAAATAAGGATTGATTGAGATTCACCTACCTTTTCTCGGAGTCACCTAGTGCAG,37500 fluorescence intensity (a.u.)
8,TTTACAAACACGCAAATTAAAATTTTATTTATACAATTAACGGAGTCACCTAGTGCAG,4180 fluorescence intensity (a.u.)
9,GCGAAATTAATCTTTTGGTTGTTTCTACCTTTGCTCTGATCGGAGTCACCTAGTGCAG,5540 fluorescence intensity (a.u.)
10,CTACTGATTGTATTGATTGGGTAGCTGGATTGAAGTTAATCGGAGTCACCTAGTGCAG,57000 fluorescence intensity (a.u.)
11,ATATTCAGCTGATTGGGGCATTGGGTATTTGCAGTGAGCACGGAGTCACCTAGTGCAG,18500 fluorescence intensity (a.u.)
12,ATGATTGATTGTAAATTAGGTTGAATAATTGATATATACTCGGAGTCACCTAGTGCAG,54800 fluorescence intensity (a.u.)
13,TTAATTATTTTGCTGACATGATTTGTTTTCATTTCGTTGACGGAGTCACCTAGTGCAG,24100 fluorescence intensity (a.u.)
14,ACAGATTAATTAGGCTTAATATATTCATATCGCAGTTTACCGGAGTCACCTAGTGCAG,50500 fluorescence intensity (a.u.)
15,TCTAATGATGATTGTAAGCCGTACAATTTACTAAAAGATACGGAGTCACCTAGTGCAG,15000 fluorescence intensity (a.u.)
16,AAGATTGGATTCGCTGCAATACCATCACTAAACTCGGCTTCGGAGTCACCTAGTGCAG,12800 fluorescence intensity (a.u.)
17,TTTAATTGAACTTGAGTGGTCCAGGTATTAAATGTGGGTCCGGAGTCACCTAGTGCAG,52200 fluorescence intensity (a.u.)
18,ACAACAACAGCTTTGATCAATCAATCCATCAACTCAGGTTCGGAGTCACCTAGTGCAG,11400 fluorescence intensity (a.u.)
19,GGATTAATTAGGCTTAATAAATTCATCTCGCAGTTTTCTGCGGAGTCACCTAGTGCAG,26200 fluorescence intensity (a.u.)
20,CCCTCAATCAGCTGGTCGGCTGGTCGCACACACCACGTTCCGGAGTCACCTAGTGCAG,11500 fluorescence intensity (a.u.)
21,GAGGGCAAGGCCCAGGGAAGCATATCTTGATAGTCGATATCGGAGTCACCTAGTGCAG,65500 fluorescence intensity (a.u.)

row,Sequence,binding signal
1,GCCTAATTGCTTAATTAGCAGCCAACGGATTCGATTGATCCGGAGTCACCTAGTGCAG,53900 fluorescence intensity (a.u.)
2,CCAGTGATCAATTTAGCTCCATTTCACTAGTGCAATCTGTCGGAGTCACCTAGTGCAG,9160 fluorescence intensity (a.u.)
3,CCAAATTCATTAAAATTAACAATAACAATTATATTTGTTTCGGAGTCACCTAGTGCAG,10900 fluorescence intensity (a.u.)
4,GCTCCTGATTTGCCTGATCAGATCAACAGATTAGCATGATCGGAGTCACCTAGTGCAG,23600 fluorescence intensity (a.u.)
5,GTGCTCTTGATTGGCACATGAGCCTTGGCGGCGGTGACCTCGGAGTCACCTAGTGCAG,35600 fluorescence intensity (a.u.)
6,TAAATTGCGCAAAATTTATTCACGTAGATTAAGAGTCCATCGGAGTCACCTAGTGCAG,10700 fluorescence intensity (a.u.)
7,TTGTAAATGACTGATTTGGATGTGAATTAATCGTTGTTGTCGGAGTCACCTAGTGCAG,28400 fluorescence intensity (a.u.)
8,GTTTGTGATTAATCTGATTTCGTACTATTAACGTGCAACTCGGAGTCACCTAGTGCAG,31300 fluorescence intensity (a.u.)
9,CTGATGATTGGTCAGCAGAGAAGACAGGTGGGATATCGAGCGGAGTCACCTAGTGCAG,52900 fluorescence intensity (a.u.)
10,AATTGATGATGAAATAATGAATGATATTTGACAAGGAGCTCGGAGTCACCTAGTGCAG,17300 fluorescence intensity (a.u.)
11,TACAAATAGACTTGAATAAATGTTTATCTATTTTGTGTTGCGGAGTCACCTAGTGCAG,16800 fluorescence intensity (a.u.)
12,TATAACTAATTATTTAATCGTTAATAAGCTGTTCCGCTAACGGAGTCACCTAGTGCAG,25600 fluorescence intensity (a.u.)
13,GTAAAAGTTAATTGATTTGTTTATACCCTCAAATAGCCATCGGAGTCACCTAGTGCAG,58700 fluorescence intensity (a.u.)
14,CACATTCAGTTCTAGATTAATTTATTTTGGATGAATGTATCGGAGTCACCTAGTGCAG,6060 fluorescence intensity (a.u.)
15,CAAAATATACTAATTTCTTCAAGCAAAGGTCCAGCCCATCCGGAGTCACCTAGTGCAG,3240 fluorescence intensity (a.u.)
16,CTAAACCGCATAATAATTTACAGAAATGCCCCTCACCTCCCGGAGTCACCTAGTGCAG,11300 fluorescence intensity (a.u.)
17,ATAACTAATAAATGATTGAATTAGATGAATAGGTAGTTTCCGGAGTCACCTAGTGCAG,31000 fluorescence intensity (a.u.)
18,CACTTCTGTACTTGGCGTGATTGGGCCGCGGACCGGTAGACGGAGTCACCTAGTGCAG,3750 fluorescence intensity (a.u.)
19,GAAATTATTGCTGAAATTTTGTCCTTCATAGTGTGCTGTTCGGAGTCACCTAGTGCAG,12200 fluorescence intensity (a.u.)
20,GTATGATTAATTGAGTTTTAATTATTATAAAATTTTAAAACGGAGTCACCTAGTGCAG,22900 fluorescence intensity (a.u.)
21,TGTCACAGGTAAATCACTGCAATTAGCGAGTCATGGCTCACGGAGTCACCTAGTGCAG,8530 fluorescence intensity (a.u.)
